Hits are enriched below; roughly 1.1% of the tested compounds scored in any of these assays.
IDE cell activ – human IDE activators in live cells, primary screen, fluorescence polarization, HEK cells, FAbeta-B substrate; FAbeta-B cleavage; 0% vehicle, 100% cell-free pure enzyme wells; activation, % at 5.96 µM; 340,000 compounds, 0.073% hits; AID 493087, 2011;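 active means activation above the mean of all tested compounds plus 3 SD, set per screening campaign, cut at about 17% in these data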
Target sequence (P14735 whole entry, looked up): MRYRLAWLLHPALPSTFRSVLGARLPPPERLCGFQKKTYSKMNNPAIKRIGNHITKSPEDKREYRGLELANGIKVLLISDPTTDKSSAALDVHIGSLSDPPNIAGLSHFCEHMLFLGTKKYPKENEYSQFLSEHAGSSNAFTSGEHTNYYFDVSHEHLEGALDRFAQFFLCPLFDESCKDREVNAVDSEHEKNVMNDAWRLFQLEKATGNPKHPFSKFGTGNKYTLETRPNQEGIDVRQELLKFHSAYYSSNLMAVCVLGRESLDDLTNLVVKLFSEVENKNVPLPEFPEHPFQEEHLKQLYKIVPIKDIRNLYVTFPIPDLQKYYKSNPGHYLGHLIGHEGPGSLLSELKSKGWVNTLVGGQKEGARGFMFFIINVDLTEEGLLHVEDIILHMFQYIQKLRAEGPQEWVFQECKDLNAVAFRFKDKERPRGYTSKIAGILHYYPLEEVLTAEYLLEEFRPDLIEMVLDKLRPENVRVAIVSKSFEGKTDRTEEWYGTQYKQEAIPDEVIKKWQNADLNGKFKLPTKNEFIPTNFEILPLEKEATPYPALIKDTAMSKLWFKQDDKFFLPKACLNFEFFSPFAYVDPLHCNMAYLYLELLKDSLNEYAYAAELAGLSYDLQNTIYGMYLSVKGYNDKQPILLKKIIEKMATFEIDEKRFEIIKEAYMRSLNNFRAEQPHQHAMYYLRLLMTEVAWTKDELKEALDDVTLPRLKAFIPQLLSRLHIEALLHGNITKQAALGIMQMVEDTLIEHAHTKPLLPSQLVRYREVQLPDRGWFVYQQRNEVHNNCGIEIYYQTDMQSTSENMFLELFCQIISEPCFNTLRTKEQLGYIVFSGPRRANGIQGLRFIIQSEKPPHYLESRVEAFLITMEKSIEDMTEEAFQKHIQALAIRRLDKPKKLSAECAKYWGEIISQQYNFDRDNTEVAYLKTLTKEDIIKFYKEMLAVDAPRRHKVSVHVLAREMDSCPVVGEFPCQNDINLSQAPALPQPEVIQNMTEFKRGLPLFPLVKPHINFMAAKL
HDAC3 inhib – HDAC3 deacetylase inhibitors, primary screen, biochemical, fluorescence, cell-free homogeneous; Histone deacetylase 3 (Homo sapiens), O15379; recombinant HDAC3, fluorogenic peptide/trypsin coupled; inhibition, % at 8.3 µM; 320,000 compounds, 0.15% hits; AID 2718, 2010; in the data active means inhibition above about 26%, passing the limit was not always enough; inconclusive means no clear call, values can overlap the other calls
LANA-H2A inh – blockers of LANA interaction with H2A/H2B – biochemical, FP readout, HTS, primary screen; Protein LANA1 (Human herpesvirus 8 type P (isolate GK18)), Q9QR71; cell-free LANA-H2A/H2B peptide, fluorescence polarization; inhibition, % (concentration not given with the values); 320,000 compounds, 0.6% hits; AID 2629, 2010; in the data active means inhibition mostly above about 10%, no sharp cut-off; inactive means mostly below about 6.7%
IDE cell inh – human IDE inhibitors in live cells, primary screen, fluorescence polarization, HEK cells, FAbetaB substrate; Insulin-degrading enzyme (Homo sapiens), P14735; FAbetaB cleavage; inhibition, % at 5.59 µM; 320,000 compounds, 0.41% hits; AID 434962, 2010;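 active means percent inhibition above the average of all tested compounds plus 3 SD, set per screening campaign, cut at about 16% in these data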;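 further: IDE supplied by intact live HEK cells; FP after avidin binding of uncleaved biotin substrate so inhibition keeps polarization high; 0% = DMSO wells and 100% = 60 µM reference IDE inhibitor Ii1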
* marks the source's active call; other numbers are inactive results.

CC(=O)c1cnc(-c2ccccc2Cl)s1 was read as IDE cell activ 4, HDAC3 inhib inconclusive, LANA-H2A inh 3 and IDE cell inh 7.
Screening COc1cc(C(=O)NNC(=O)NC2CCCCC2)cc(OC)c1OC returned IDE cell activ 5, HDAC3 inhib 2, LANA-H2A inh 14* and IDE cell inh 0.
Screening Cc1nc(C2CC(=O)OC23CCCCC3)cs1 (stereo not drawn) returned IDE cell activ -1, HDAC3 inhib -4, LANA-H2A inh -5.5* and IDE cell inh -2.
Screening Cc1onc(-c2ccccc2)c1C(=O)OCC(=O)Nc1ccc2c(c1)OCO2 returned IDE cell activ 3, HDAC3 inhib 3, LANA-H2A inh 1 and IDE cell inh 0.
For O=C(CCCOc1ccc(Br)cc1)Nc1ccc(S(=O)(=O)N2CCOCC2)cc1 the results were IDE cell activ -10, HDAC3 inhib 8, LANA-H2A inh -2 and IDE cell inh 12.
COc1ccc(N(C(=O)c2snc(C(N)=O)c2N)C(C(=O)NC2CCCC2)c2cc(OC)ccc2OC)c(OC)c1 (stereo not drawn) was read as IDE cell activ 1, HDAC3 inhib -5, LANA-H2A inh 7 and IDE cell inh 3.
C#CCOCCOCCOCCNc1nc(N2CCN(C(=O)CCCCCCCCCCNC(=O)[C@H](CCCCN)n3cc(C[C@@H](C)CC)nn3)CC2)nc(N2CCN(C(=O)CCCCCCCCCCNC(=O)[C@H](CCCCN)n3cc(C[C@@H](C)CC)nn3)CC2)n1 was read as IDE cell activ 40*, HDAC3 inhib 53*, LANA-H2A inh -18 and IDE cell inh -2.
For CC(=O)Nc1ccc(S(=O)(=O)NCCC(=O)OCc2nc(N)nc(Nc3ccccc3C)n2)cc1 the results were IDE cell activ 3, HDAC3 inhib -9, LANA-H2A inh 157* and IDE cell inh 2.
`CCCN1C(=O)C(=O)c2cc(C)ccc21` gave IDE cell activ -2, HDAC3 inhib 3, LANA-H2A inh -2 and IDE cell inh 0.
Screening Nc1nc2ccccc2[nH]1 returned IDE cell activ 3, HDAC3 inhib 1 and LANA-H2A inh -2.
`Cc1ccc(C(=O)NC(=O)CSc2nncn2C)cc1` gave IDE cell activ -1, HDAC3 inhib -3, LANA-H2A inh 1 and IDE cell inh 8.
`O=C(NCc1ccc(F)cc1)C(c1ccco1)N(C(=O)c1csnn1)C1CC1` (stereo not drawn) gave IDE cell activ 2, HDAC3 inhib 7, LANA-H2A inh 6 and IDE cell inh -5.
For COc1cccc(/C=C2\SC(=S)N(C(C)C(=O)NC3C=CS(=O)(=O)C3)C2=O)c1 (stereo not drawn) the results were IDE cell activ 3, HDAC3 inhib -4, LANA-H2A inh 28* and IDE cell inh 7.
Screening CC(C)CCc1noc(CN2CCC(CCN3CCCC3=O)CC2)n1 returned IDE cell activ -1, HDAC3 inhib -8, LANA-H2A inh 11* and IDE cell inh -4.
Screening Cn1ccnc1C(=O)C1CCCN(Cc2cn[nH]c2-c2ccc(-c3ccccc3)cc2)C1 (stereo not drawn) returned IDE cell activ -1, HDAC3 inhib -1, LANA-H2A inh 18* and IDE cell inh 5.
Screening COc1cccc(OC)c1C(=O)NCCOc1cc(C)cc(C)c1 returned IDE cell activ 2, HDAC3 inhib -9, LANA-H2A inh 1 and IDE cell inh 4.
For CC(=O)Nc1ccc(S(=O)(=O)NC2=C(N3CCN(Cc4ccccc4)CC3)C(=O)c3ccccc3C2=O)cc1 the results were IDE cell activ 5, HDAC3 inhib 6, LANA-H2A inh active and IDE cell inh 2.
For O=C1c2cccc3c(N4CCCCC4)ccc(c23)C(=O)N1CCO the results were IDE cell activ -35, HDAC3 inhib -37, LANA-H2A inh 49* and IDE cell inh 51*.
For COc1ccccc1N(CC(=O)N(C)Cc1ccccc1)S(=O)(=O)c1cccs1 the results were IDE cell activ -2, HDAC3 inhib 6, LANA-H2A inh active and IDE cell inh -1.
`COc1ccc(C(CNC(=O)C(=O)Nc2ccc3c(c2)OCCO3)N2CCN(C)CC2)cc1` (stereo not drawn) gave IDE cell activ 2, HDAC3 inhib 0, LANA-H2A inh -6 and IDE cell inh -2.
For C/C(=N\NC(=O)c1ccncc1)c1cc2ccccc2oc1=O the results were IDE cell activ 4, HDAC3 inhib 3, LANA-H2A inh -2 and IDE cell inh -1.
For Cc1ccc(N2CC(C(=O)N3CCC(C(=O)Nc4cccc(Br)c4)CC3)CC2=O)cc1 (stereo not drawn) the results were IDE cell activ -4, HDAC3 inhib 0, LANA-H2A inh -1 and IDE cell inh 4.
For O=C(NCc1ccco1)C1CCC(N2C(=O)C3C4CCC(C4)C3C2=O)CC1 (stereo not drawn) the results were IDE cell activ 0, HDAC3 inhib -4, LANA-H2A inh -5 and IDE cell inh 4.
c1ccc2c(c1)CCCN2Cc1nnc2n1CCCCC2 was read as IDE cell activ 2, HDAC3 inhib 3, LANA-H2A inh 59* and IDE cell inh -1.
`N#C/C(=C/c1cccc(O)c1)C(=O)NCc1ccc(Cl)cc1` gave IDE cell activ -4, HDAC3 inhib 2, LANA-H2A inh -3 and IDE cell inh 3.
For C1CCCCCC(=NNc2nn[nH]n2)CCCCC1 the results were IDE cell activ 34*, HDAC3 inhib -2, LANA-H2A inh 8 and IDE cell inh 1.
Screening CCOC(=O)c1c(=O)n(O)c2ccc(OC)cc2[n+]1[O-] returned IDE cell activ -4, HDAC3 inhib 1, LANA-H2A inh 82* and IDE cell inh 6.
`CC(C)Cn1c(=S)[nH]c2ccccc2c1=O` gave IDE cell activ 1, HDAC3 inhib 0, LANA-H2A inh 1 and IDE cell inh 2.
`COc1cccc(CCNC(=O)CC2C(=O)NCCN2CC(C)(C)C)c1` (stereo not drawn) gave IDE cell activ -1, HDAC3 inhib 0, LANA-H2A inh 17* and IDE cell inh 0.
Screening COc1ccc(C2CC(=O)N3CN(Cc4ccco4)CSC3=C2C#N)cc1 (stereo not drawn) returned IDE cell activ -9, HDAC3 inhib 37*, LANA-H2A inh 8 and IDE cell inh 2.
O=C(C[C@@H]1C/C=C/CCCC(=O)O[C@H](c2ccccc2)CNC1=O)N[C@H](CO)Cc1ccccc1 was read as IDE cell activ 1, HDAC3 inhib 2, LANA-H2A inh 10* and IDE cell inh 1.
For O=C(Oc1ccc(Cl)cc1N1C(=O)CCC1=O)c1ccco1 the results were IDE cell activ 2, HDAC3 inhib 34*, LANA-H2A inh -1 and IDE cell inh -4.
Screening O=C1OC(CC(=O)N(Cc2nnc(-c3ccccc3Cl)o2)C2CC2)c2ccccc21 (stereo not drawn) returned IDE cell activ 1, HDAC3 inhib 5, LANA-H2A inh 20* and IDE cell inh 2.
CC(=O)Nc1cccc(NC(=O)CSc2n[nH]c(-c3ccccc3)n2)c1 was read as IDE cell activ -1, HDAC3 inhib 8, LANA-H2A inh 20* and IDE cell inh -3.
Screening CCCCC(=O)NCCc1ccc(OC)cc1 returned IDE cell activ -2, HDAC3 inhib -6, LANA-H2A inh 0 and IDE cell inh -1.
For Cc1cccc(NC(=O)Cn2cnc(S(=O)(=O)N3CCCC3)c2)c1C the results were IDE cell activ 7, HDAC3 inhib 1, LANA-H2A inh 1 and IDE cell inh -1.

Screening data deposited in PubChem by several laboratories.
